In ChEMBL document CHEMBL4513216, “Probing the Open Global Health Chemical Diversity Library for Multistage-Active Starting Points for Next-Generation Antimalarials” (ACS Infect Dis, 2020):
Out of some 65,000 compounds screened, about 2,100 (3.2%) showed an effect of 50% or more. The median lay at about -52%. For the sample, strong results were picked, then their nearest neighbours and some compounds at random.

The molecules below were run on Plasmodium falciparum (assay: Screen against P. falciparum Asexual Blood Stage (ABS), at 5uM). Conditions: tested at 5 uM.
Assay type: functional, Dd2

SMILES	INHIBITION [%]
CN1C(=O)CC2(CCNCC2)c2ccccc21	2.59
CNS(=O)(=O)CC(=O)NC(C)Cc1cccc(Cl)c1 (stereo unspecified)	-15.4
Cc1noc(C)c1CN1CCN(C)c2ncccc2C1	-31.9
O=C1N(c2cncnc2)CCC12CCCN(Cc1ccccn1)C2 (stereo unspecified)	-36.2
O=C1[C@H]2CN(Cc3ccoc3)C[C@@H]2CCN1Cc1cccnc1	-121
COc1cccc(CN(C)C(C)c2ccco2)c1OCCn1ccnc1 (stereo unspecified)	71.8
CCc1[nH]c2c(CNc3nc(C)cc(NC)n3)cc(C)cc2c1C	89
Cc1cc(N2CCN3CCCCC3C2)n2nc(C)c(C)c2n1 (stereo unspecified)	-76.1
Fc1cnc(N2CCN3C[C@H](Oc4cccnc4)C[C@H]3C2)nc1	-61.4
COc1cc(F)ccc1C(C(=O)O)N(C)CCN1CCCC1 (stereo unspecified)	72.3
Clc1cc(CN2CCCN3CCCC3C2)c2ncccc2c1 (stereo unspecified)	89.5
CCc1c(C)[nH]c(C2(N)CCCCC2)nc1=O	-26.9
COCC(O)CN(C)c1ccnc2cc(Br)ccc12 (stereo unspecified)	94.4
Cc1ccc(CN2CC[C@H]3[C@H]2CC(=O)N3c2cccnc2)o1	-38.1
COc1cccc(Nc2nc(N3CCCC3)nc3c2CNCC3)c1	85.7
Cc1ccc(C(C)NCCc2nccn2Cc2ccccc2)o1 (stereo unspecified)	80.7
c1cc(CN2CCOC3(CCCC3)C2)no1	-101
Cc1cc(C)c(CNc2ncnc3c2cnn3C)c(=O)[nH]1	-55.6
O=C(NCCc1ccncc1)[C@H]1CC[C@@H]2[C@@H](CCN2CC2CC2)O1	-3.59
Cc1ccc(CN2CCO[C@H]3[C@H](OCc4cccnc4)CC[C@@H]32)o1	-70.3
Cc1ccc(CC(=O)N2CCN(C(C)c3ccccc3F)CC2)cn1 (stereo unspecified)	-146
Cc1cccnc1CC(C)NC1Cc2ccccc2C1 (stereo unspecified)	89.2
Cc1ccc(-n2nnc(CC(=O)N3CCN(C4CC4)CC3)c2C)cc1	-35.9
CC(Cn1cncn1)NCc1csc2c1CCCC2 (stereo unspecified)	-42.7
Cc1nc(CO[C@H]2CN(Cc3ccccn3)[C@@H]3CCCO[C@H]23)cs1	-44.2
O=C(CN1CCCC(c2ccn[nH]2)C1)Nc1nc2c(s1)CCCC2 (stereo unspecified)	86.1

SMILES	INHIBITION [%]
c1cncc(OC[C@]23COC[C@H]2CN(Cc2nccs2)C3)c1	-94.4
C[C@H]1C[C@@H]2CCN(Cc3ccco3)C[C@H]2O1	-32
COCCN1C(=O)CC[C@@H]2[C@@H]1CCN2Cc1c(C)noc1C	-35.6
Cc1ccc(CNCc2cccc3cn[nH]c23)c(OC2CCOC2)c1 (stereo unspecified)	78.7
CS(=O)(=O)N1CCC2(CCCN(Cc3ccccn3)C2)C1 (stereo unspecified)	-32.2
C=Cn1cc(CN2CCN(CC3(c4ccccc4)CC3)CC2)c(C)n1	72.4
CC(Nc1nc(-c2ccccc2)nc2c1CCNCC2)c1cccnc1 (stereo unspecified)	90.9
Cc1ccc(C(C)NCc2cn(CCC(N)=O)c3ccccc23)cc1C (stereo unspecified)	82.8
CCC(NCc1cccc(Cl)c1)c1ccccc1OCC(=O)NC (stereo unspecified)	82.8
O=C1Nc2ccccc2C12CCN(Cc1nccs1)CC2	-15.8
CSCc1cc(F)ccc1CNCc1cccc(O)c1	72.6
O=C1CO[C@H]2CN(Cc3cccnc3)C[C@H]2N1	-119
Cc1ccc2c(n1)N(C)CCN(Cc1cnn(C)c1)C2	-35.9
Cc1ccccc1CNC(Cn1cncn1)c1ccccc1 (stereo unspecified)	-47.8
COc1cccc(CC(C)NC(=O)NCCNC(C)=O)c1 (stereo unspecified)	-47.5
CN1C[C@@H]2C[C@H](C(=O)Nc3cccnc3)[C@H](C1)O2	-69.3
Cc1cc(C)c(CNc2nc3ccccc3cc2CO)c(=O)[nH]1	21.9
CCN1C(=O)C2(CCN(CCN(C)C)CC2)c2ccccc21	-56.2
N#Cc1cccc(CN2C[C@@H]3CN(c4ncccn4)C[C@@H]3C2)c1	19
c1cnc(N2CC[C@@H]3CN(Cc4ccncc4)CCO[C@@H]3C2)nc1	-103
c1coc(CNc2ncc3c(n2)C2(CCNC2)COC3)c1 (stereo unspecified)	-66
CC(C)N1CCC2(CCCNC2)C1=O (stereo unspecified)	25.4
CCN1CCN(C[C@@H]2CN(c3ncc(Cl)cc3F)C[C@@H]2CO)CC1	92.2
COc1cccc(C2=CCN(CCN3CCOC3=O)CC2)c1	-8.54
O=C(CN1CCCC(c2ccn[nH]2)C1)Nc1nc2c(s1)CCC2 (stereo unspecified)	89.2
